# High-throughput results deposited in PubChem by National Center for Advancing Translational Sciences (NCATS).
# DT40 TDP1 CPT = DT40-hTDP1 cell growth loss with CPT | chicken DT40 Tdp1-/-;hTDP1 cells + 20 nM CPT, ATP luminescence, 48 h | AID 686979 | Potency, µM (series often up to 46.2 µM), for the others: top-dose activity change, negative = growth inhibition, most hits filed as inhibitors | 420,000 compounds, 12% hits; note: potency is the fitted concentration of half-maximal effect; % is set by controls: 0 for no effect and ±100 for the full control effect; nearly all actives have a fitted effect of over 55% in size
#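 Chicken DT40 Tdp1-/- cells complemented with human TDP1, 400 cells/well, exposed to compounds plus 20 nM camptothecin for at least 48 h at 37 C; viability read as ATP content by CellTiter-Glo luminescence.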
# S-ASM inh = blocks human secretory acid sphingomyelinase | Potency, µM (series often up to 57.5 µM), inactives show at the top dose activity change, negative = inhibition, usual class: inhibitors | AID 504937 | 340,000 compounds, 0.006% hits | P17405 | placental ASM, HMU-PC fluorogenic substrate, 60 min; note: potency is the fitted concentration of half-maximal effect
# Target sequence (P17405 47-631 limits assumed): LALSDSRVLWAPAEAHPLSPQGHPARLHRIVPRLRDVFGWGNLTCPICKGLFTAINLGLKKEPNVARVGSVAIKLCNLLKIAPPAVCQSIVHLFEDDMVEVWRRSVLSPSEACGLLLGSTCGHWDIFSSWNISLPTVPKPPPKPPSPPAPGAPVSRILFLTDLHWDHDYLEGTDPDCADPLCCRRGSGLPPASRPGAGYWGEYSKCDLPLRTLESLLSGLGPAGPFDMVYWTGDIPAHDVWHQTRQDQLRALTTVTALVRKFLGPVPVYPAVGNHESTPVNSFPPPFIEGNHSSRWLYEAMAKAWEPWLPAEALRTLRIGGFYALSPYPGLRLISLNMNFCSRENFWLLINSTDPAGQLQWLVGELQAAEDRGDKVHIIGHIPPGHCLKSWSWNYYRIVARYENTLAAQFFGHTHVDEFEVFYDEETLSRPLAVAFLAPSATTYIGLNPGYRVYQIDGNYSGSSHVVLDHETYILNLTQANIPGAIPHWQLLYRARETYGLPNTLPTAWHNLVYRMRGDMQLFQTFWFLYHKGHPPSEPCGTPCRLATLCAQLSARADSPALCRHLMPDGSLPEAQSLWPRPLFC
#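 Human placenta-derived ASM preincubated with compound 10 min at room temperature, then reacted with 9 uM (final) fluorogenic HMU-PC substrate for 60 min at 37 C. Stop solution raises pH to 10; fluorescence read at Ex 386/Em 447 nm.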
# TGFb SMAD3 inh = blocks TGF-b signaling. HepG2 CAGA-GFP TGF-b/SMAD3 reporter, GFP fluorescence, 18 h; TGF-beta stimulated, 500 pg/mL final. Potency, µM (series often up to 46.1 µM), for inactives: at the top dose activity, negative = inhibition, hits mostly inhibitors. 410,000 compounds, 1.2% hits. AID 588855; note: potency is the fitted concentration of half-maximal effect; % is set by controls: 0 for no effect and ±100 for the full control effect; nearly all actives have a fitted effect of over 65% in size
#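 GFP signal (ex488/em500-530) from TGF-beta-stimulated HEPG2 CAGA-GFP cells, 500 pg/mL final, 18 h at 37 degrees C in DMEM plus 1% FBS, normalized to unstimulated and DMSO-stimulated controls.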
# TDP1 cell noCPT = qHTS for Inhibitors of human tyrosyl-DNA phosphodiesterase 1 (TDP1): qHTS in cells in absence of CPT. DT40 Tdp1-/- hTDP1 cells, no CPT, ATP luminescence, 48 h. Potency, µM (titrated, usually from 46.2 µM), for the others: top-dose activity change, negative = growth inhibition, most hits filed as inhibitors. 420,000 compounds, 15% hits; note: potency is the fitted concentration of half-maximal effect; % is set by controls: 0 for no effect and ±100 for the full control effect; nearly all actives have a fitted effect of over 55% in size
#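 Chicken DT40 Tdp1-/- cells complemented with human TDP1, screened without camptothecin (DMSO vehicle only), 400 cells/well. Compounds pin-transferred, cells incubated at 37 °C for at least 48 hr. Growth read as ATP-dependent luminescence (CellTiter-Glo, 30 min at RT).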
# HepG2 tox = counter-screen for TGF-b inhibitors: cytotoxicity in HepG2 cells | HepG2 CAGA-GFP viability, ATP luminescence, 18 h | Potency, µM (series often up to 46.1 µM), for inactives: at the top dose activity change, negative = cytotoxicity, most hits filed as cytotoxic | 410,000 compounds, 0.76% hits; note: potency is the fitted concentration of half-maximal effect
#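 HepG2 CAGA-GFP cells (1000/well, DMEM with 1% FBS) received compound, then TGF-beta at 500 pg/mL final, and were incubated 18 hours at 37 degrees C. Viability was read by CellTiter-Glo luminescence. Media-only wells were set as complete cell-killing and DMSO as no toxicity.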
# IL1B secr inh = blocks inflammasome-driven IL-1 beta release; THP-1 LPS/ATP IL-1B secretion, AlphaLISA, 16 h; stronger effect = lower value; activity change, % at 57.5 µM; 360,000 compounds, 4.7% hits; AID 743279; in the data active = activity change below about -50%; inconclusive = mostly about -30% to -49%; note: % is set by controls: 0 for no effect and ±100 for the full control effect
#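 Secreted IL-1B measured by AlphaLISA bead assay after 16 h compound exposure of THP-1 cells; compounds (final up to 57.5 uM) added 1 h before LPS (250 ng/mL) and ATP (1.25 mM) stimulation; lower signal means less secretion.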
# * hit, by the source's call; ? = inconclusive; · = no result shown. Compounds with a hit are over-represented: about 19% of the library has one in this group of screens. Unless noted, calls come from the whole dose curve; as a rule, active = well fitted curve in the direction sought with a large enough effect; inconclusive = small, poorly fitted or top-dose-only effect, or another doubt; inactive = no such curve, though single readings can be large; an effect the other way counts as inactive or inconclusive.
SMILES,DT40 TDP1 CPT,S-ASM inh,TGFb SMAD3 inh,TDP1 cell noCPT,HepG2 tox,IL1B secr inh
Cc1cccc(CNCCn2cc(C(=O)Nc3ccccc3)nn2)c1,-19%,·,·,-11%,·,·
CC1CC(C(=O)Nc2ccccc2)C(=O)O1 (configuration not stated),1%,-1%,0%,2%,-52%,4
C/C=C(\C)C(=O)OC1[C@H](OC(C)=O)C2(CO)C(CC1(C)C)C1=CCC3C4(C)CCC(O[C@@H]5O[C@H](C(=O)O)[C@@H](O[C@@H]6O[C@H](CO)[C@@H](O)[C@H](O)[C@H]6O)[C@H](O)[C@H]5O[C@H]5O[C@H](CO)[C@@H](O)[C@H](O)[C@H]5O)[C@](C)(CO)C4CCC3(C)[C@]1(C)C[C@H]2O (some centres not stated),12µM*,-9%,4.5µM*,15µM*,-102%,-105*
CCc1ccc(-c2nn(CC(=O)NC3CCCCC3)c3c2cnc2ccc(F)cc23)cc1,-12%,·,10%,11%,-3%,·
CCCCCCn1cc(CN2CC(N3CCN(C4CCN(C)CC4)CC3)CS2(=O)=O)nn1 (configuration not stated),0%,·,·,-9%,·,33
O=C1NC(=S)N(C(=O)c2ccc(F)cc2)/C1=C/c1ccccc1,23µM*,9%,?,13µM*,-43%,-16
COc1ccc(S(=O)(=O)N(CCc2ccccc2)CC(=O)NC(C)C)cc1,-21%,1%,-9%,-18%,-20%,13
O=C(Nc1ccc2oc(-c3ccccc3F)nc2c1)c1ncn[nH]1,-12%,-5%,10%,?,-61%,-7
O=C(OCc1nnc(-c2ccccc2)o1)c1cn(-c2ccccc2)nc1-c1ccccc1,?,-13%,-13%,?,2%,-6
Cc1cccc(Nc2nc(-c3sc(C)nc3C)cs2)c1,?,-10%,?,16µM*,-16%,-54*
Cn1nc(C(=O)NCCCN2CCCCC2)c2c1-c1ccccc1SC2,?,0%,7%,?,9%,-9
CCOC(=O)c1c(NC(=O)COC(=O)c2nc(Cl)ccc2Cl)sc(C(=O)NC)c1C,-5%,-3%,13%,-27%,0%,8
COc1cc2c(C(=O)N3CCN(c4ccccc4C)CC3)c(C)oc2cc1Br,?,-6%,1%,16µM*,7%,-73*
CCN(c1ccc(OC)cc1)S(=O)(=O)c1cc(-c2cc(C)no2)ccc1OC,-15%,-8%,-6%,?,-34%,0
O=C(Nc1ccc(F)cc1)Nc1nnc(COc2ccccc2F)s1,15µM*,-7%,?,16µM*,-31%,-166*
O=C(CN1CCN(c2ccccc2O)CC1)NC(=O)NC1CCCC1,-16%,2%,1%,?,-8%,3
COc1ccc(C(O)c2ncc(-c3ccccc3Cl)[nH]2)cc1 (configuration not stated),-2%,·,-2%,-19%,3%,-2
Cc1ccc(C(=O)NCc2ccc3c(c2)CCN3C(=O)c2ccc(C)cc2)cc1,21µM*,·,-22%,18µM*,-23%,·
Cc1cc(C(=O)N2CCCC(CO)(Cc3ccc(F)cc3)C2)c(C)o1 (configuration not stated),23µM*,·,-17%,23µM*,-5%,-25
COc1ccccc1NC(=O)C1CCN(S(=O)(=O)c2ccc3c(c2)NC(=O)C(C)S3)CC1 (configuration not stated),?,-2%,?,?,-39%,-16
COc1ccc(NC(=O)CSc2nnc(Cc3ccc(C)cc3)c(=O)n2N)cc1OC,-1%,-1%,20%,8%,3%,-12
COc1ccccc1-c1cc(SC)c(C#N)c(=O)o1,3.7µM*,28%,?,5.8µM*,-62%,?
COc1ccc(C2/C=C\CN(C(=O)OCC3c4ccccc4-c4ccccc43)CC(=O)N2Cc2cccc(F)c2)cc1 (configuration not stated),?,-11%,?,23µM*,-37%,2
Cc1ccc(S(=O)(=O)N(CCC(=O)N2CCOCC2)c2ccccc2)cc1,-17%,2%,-2%,-11%,0%,8
O=C(COC(=O)Cc1c(F)cccc1Cl)Nc1ccc2[nH]c(=O)[nH]c2c1,8%,3%,3%,-13%,1%,7
SMILES,DT40 TDP1 CPT,S-ASM inh,TGFb SMAD3 inh,TDP1 cell noCPT,HepG2 tox,IL1B secr inh
COC(=O)C1=CN(c2cccc(OCc3ccccc3)c2)C(N)=C(C#N)C1c1cccc(OC)c1OC (configuration not stated),15µM*,·,·,15µM*,·,-4
COc1ccc2c(Cl)c(C(=O)N/N=C/c3cccnc3)sc2c1,-2%,-2%,-16%,-5%,-14%,10
Cc1cc(OC(C)C(=O)Nc2cccc(-c3nc4ccccc4o3)c2)cc(C)c1Cl (configuration not stated),?,·,-5%,16µM*,-7%,·
Clc1ccc(-c2c[n+](Cc3ccc(Br)cc3)c3n2CCCCC3)cc1,2.6µM*,-3%,-15%,2.6µM*,-11%,-62*
CC(C)(C)c1ccc(Oc2ccc(NC(=O)c3ccco3)cn2)cc1,1.8µM*,-2%,11µM*,1.6µM*,-60%,-12
CS(=O)(=O)Nc1cccc(C2=NN(C(=O)c3ccccc3)C(c3cccs3)C2)c1 (configuration not stated),21µM*,-4%,-23%,?,-28%,-29
CCCCCCCCCCCCCCCCCC(=O)OC[C@@H](O)[C@H]1OC[C@H](O)[C@H]1O,-17%,·,·,-18%,·,·
O=S(=O)(c1ccccc1)N1CCN(Cc2c(O)ccc3ccccc23)CC1,-19%,1%,-19%,15%,-29%,?
N#CC1=C(N)SC(N)=C(C#N)C1c1ccnc2ccccc12,?,7%,-6%,?,3%,5
COc1cc(OC)cc(-c2nnc(NC(=O)CCS(=O)(=O)c3ccccc3)o2)c1,?,·,-22%,16µM*,-7%,-72*
Cc1ccc(S(=O)(=O)n2cc(-c3ccccc3)c3ccccc32)cc1,3.7µM*,12%,?,2.3µM*,11%,69
Cc1cc(C)n(Cc2ccc(Cl)cc2Cl)c(=O)c1S(=O)(=O)c1ccccc1,?,-3%,3%,23µM*,4%,11
CCCn1c(C(C)Nc2nc(-c3cccc(Br)c3)cs2)nc2ccccc21 (configuration not stated),?,-9%,-9%,?,-1%,15
